IL-1B inflam inh – inhibitors of inflammasome signaling (IL-1 beta secretion); 360,000 compounds, 4.7% hits; AID 743279; activity change, % at 57.5 µM; THP-1 LPS/ATP IL-1B secretion, AlphaLISA, 16 h; stronger effect = lower value; in the data active = activity change below about -50%; inconclusive = mostly about -30% to -49%
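Secreted IL-1B measured by AlphaLISA bead assay after 16 h compound exposure of THP-1 cells; compounds (final up to 57.5 uM) added 1 h before LPS (250 ng/mL) and ATP (1.25 mM) stimulation; lower signal means less secretion.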
TDP1 cell noCPT – qHTS for Inhibitors of human tyrosyl-DNA phosphodiesterase 1 (TDP1): qHTS in cells in absence of CPT; DT40 Tdp1-/- hTDP1 cells, no CPT, ATP luminescence, 48 h; Potency, µM (doses to about 46.2 µM), for the others: at the highest dose activity change, negative = growth inhibition, usual class: inhibitors; 420,000 compounds, 15% hits; AID 686978, 2013; note: potency is the fitted concentration of half-maximal effect; nearly all actives have a fitted effect of over 55% in size
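Camptothecin absent (DMSO only). Human TDP1-complemented DT40 knockout cells, 400 cells/well, 37 °C for minimum 48 hr; ATP measured via CellTiter-Glo, 30 min dark incubation, luminescence.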
DT40 TDP1 CPT – DT40-hTDP1 cell growth loss with CPT; 420,000 compounds, 12% hits; Potency, µM (doses to about 46.2 µM), inactives show at the top dose activity change, negative = growth inhibition, most hits filed as inhibitors; chicken DT40 Tdp1-/-;hTDP1 cells + 20 nM CPT, ATP luminescence, 48 h; note: potency is the fitted concentration of half-maximal effect; nearly all actives have a fitted effect of over 55% in size
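Cell growth measured by CellTiter-Glo luminescence after a minimum 48 h, 37 C compound exposure with 20 nM CPT in Tdp1-knockout DT40 cells stably expressing hTDP1, seeded 400/well; qHTS titration format.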
VP16 counter – Gal4-VP16 reporter inhibition counter-screen. Drosophila S2 Gal4-VP16 UAS-luciferase, luminescence, 20 h. 310,000 compounds, 3.5% hits. AID 2546. Potency, µM (top dose mostly 53.6 µM), for the others: at the highest dose activity, negative = inhibition, most hits filed as inhibitors;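 note: Gal4-VP16 expression switched on by copper sulfate through the metallothionein promoter; potency is the fitted concentration of half-maximal effect; nearly all actives have a fitted effect of over 50% in size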
LDHA inh – inhibitors of human lactate dehydrogenase A | P00338 | activity change, % (values are at about 110 or 230 µM) | purified LDHA, NADH/diaphorase-resazurin fluorescence; stronger effect = lower value | AID 1347041 | 480,000 compounds, 0.15% hits; in the data active = activity change below about -30%; inconclusive = mostly about -25% to -30%;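 note: plate controls were DMSO wells for no effect and wells without enzyme for full effect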
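Enzyme activity of human lactate dehydrogenase 5 (2 nM; 0.06 mM NADH, 0.2 mM pyruvate, 5 min, RT) is measured via a resazurin/diaphorase fluorescence readout of residual NADH.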
RORgamma inh – blocks mouse ROR gamma transcriptional activity. Potency, µM (doses to about 53.6 µM), for the others: top-dose activity change, negative = inhibition, usual class: inhibitors. AID 2551. P51450. 310,000 compounds, 5.4% hits. Drosophila S2 Gal4-RORgamma UAS-luciferase reporter, 20 h; note: potency is the fitted concentration of half-maximal effect; nearly all actives have a fitted effect of over 60% in size
Target sequence (P51450 whole entry, looked up, the tested form may be a part): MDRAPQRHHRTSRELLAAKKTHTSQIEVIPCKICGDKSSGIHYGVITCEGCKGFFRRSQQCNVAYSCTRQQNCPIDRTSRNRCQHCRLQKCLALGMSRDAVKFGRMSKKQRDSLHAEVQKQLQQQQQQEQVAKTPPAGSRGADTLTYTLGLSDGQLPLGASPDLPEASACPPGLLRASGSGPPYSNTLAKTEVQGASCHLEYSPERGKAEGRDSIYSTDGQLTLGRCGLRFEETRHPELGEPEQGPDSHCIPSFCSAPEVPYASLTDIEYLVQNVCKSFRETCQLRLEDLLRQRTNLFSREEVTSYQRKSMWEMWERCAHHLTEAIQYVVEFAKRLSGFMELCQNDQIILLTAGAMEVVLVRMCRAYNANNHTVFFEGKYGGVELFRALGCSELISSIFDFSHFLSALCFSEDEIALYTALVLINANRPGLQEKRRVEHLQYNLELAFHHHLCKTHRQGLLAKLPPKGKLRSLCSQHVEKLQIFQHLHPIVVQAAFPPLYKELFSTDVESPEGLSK
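Read-out: Photinus luciferase luminescence; inhibitors lower reporter signal. Insect Schneider cells with Gal4-ROR gamma fusion under metallothionein promoter, UAS reporter; 700 uM final copper sulfate induction, 20 hr, ambient temperature.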
Starred values were filed as active, the others as inactive; ? = inconclusive; nt = no result given. Sampled rows, rich in hits. Any-hit rate of the full collection: about 18%. Unless noted, calls come from the whole dose curve; as a rule, active = well fitted curve in the direction sought with a large enough effect; inconclusive = small, poorly fitted or top-dose-only effect, or another doubt; inactive = no such curve, though single readings can be large; an effect the other way counts as inactive or inconclusive. Unless noted, % is set by controls: 0 for no effect and ±100 for the full control effect.

SMILES	IL-1B inflam inh	TDP1 cell noCPT	DT40 TDP1 CPT	VP16 counter	LDHA inh	RORgamma inh
C=CCN(CC=C)S(=O)(=O)c1ccc(C(=O)Nc2nnc(CSC)o2)cc1	35	?	?	2.8µM*	1	0.56µM*
Cc1cc(-c2n[nH]c(=S)n2/N=C/c2cc([N+](=O)[O-])ccc2Cl)n[nH]1	42	18µM*	5.2µM*	-1%	-7	-32%
COCC#Cc1ccc2c(c1)O[C@@H](CN(C)S(=O)(=O)c1cccc(F)c1)[C@@H](C)CN([C@H](C)CO)S2(=O)=O	-1	18µM*	?	nt	-1	nt
Cc1ccnn1CC(=O)N/N=C/c1cn[nH]c1-c1ccc(F)cc1	1	-8%	-3%	?	1	14µM*
COc1ccccc1NS(=O)(=O)c1cc(-c2n[nH]c(=O)c3ccccc23)ccc1C	nt	nt	nt	nt	-3	nt
COc1cccc2[nH]c(C(=O)NCCCN(C)C)cc12	nt	nt	nt	nt	12	nt
CN(C)c1ccc(-c2ccnc3c2CC(C)(C(=O)NCCc2ccccc2)O3)cc1 (stereo not drawn)	-18	?	29µM*	nt	0	nt
COc1ccc(CC(N)c2csc(NC(=O)c3cccc(OC(F)(F)F)c3)n2)cc1 (stereo not drawn)	-60*	12µM*	15µM*	nt	0	nt
CC(C)Nc1nc(C(=O)Nc2ccc(O)cc2)cs1	nt	nt	nt	nt	-13	nt
Cc1ccc(Sc2cc(C(=O)NCCCN(C)C)c3ccccc3n2)cc1	-69*	?	-11%	-8%	-8	-1%
N#Cc1cc2c(nc1SCCOc1ccccc1)CCCCC2	nt	nt	nt	nt	3	nt
Cc1c(C)n(-c2ccc(Cl)cc2)c2ncn(CC(=O)NC(C)c3ccccc3)c(=O)c12 (stereo not drawn)	nt	nt	nt	nt	10	nt
CC(=O)c1ccc(N2CCN(c3ncnc4c3cnn4C)CC2)cc1	nt	8.2µM*	?	nt	-8	nt
Cc1cccc(NS(=O)(=O)c2ccc(C(=O)NCC(c3ccccc3)N(C)C)cc2)c1C (stereo not drawn)	-6	?	16µM*	0%	-1	?
CC1CCCCN1C(=O)CN1CCC(c2nc3ccc(Cl)cc3[nH]2)CC1 (stereo not drawn)	-12	23µM*	?	-8%	-1	-3%
Cc1cc2nc(Sc3c([N+](=O)[O-])nc(C)n3Cc3ccccc3)[nH]c2cc1C	-98*	12µM*	7.3µM*	8.9µM*	1	13µM*
CC(C)=NNc1cnnc2ccc([N+](=O)[O-])cc12	33	13µM*	13µM*	nt	11	nt
Cc1cc(C)cc(Cn2cc(CN3CC(N4CCN(Cc5ccccc5F)CC4)CS3(=O)=O)nn2)c1 (stereo not drawn)	14	?	?	nt	-9	nt
O=C(NCC(=O)N1CCN(c2ccc(F)cc2)CC1)NCc1ccc(F)cc1	nt	nt	nt	nt	-1	nt
COc1ccc2nc(C)cc(SCC(NC(=O)CN(C)C)C(=O)O)c2c1 (stereo not drawn)	nt	nt	nt	nt	1	nt
Cc1cc(C)c(C(=O)/C=C/c2ccco2)c(=O)[nH]1	?	-6%	3%	5%	20	-1%
CCCCCCCNC(=O)CCC(=O)NCCCC	nt	nt	nt	nt	1	nt
COC(=O)CSc1nc2ccsc2c(=O)n1Cc1ccco1	nt	nt	nt	nt	-9	nt
C/C(=N/NC(=O)C(O)(c1ccccc1)c1ccccc1)c1ccc([N+](=O)[O-])o1	-3	21µM*	21µM*	?	-1	?
CCSC1=N/C(=C\c2cccc3ccccc23)C(=O)S1	nt	nt	nt	nt	4	nt
Cc1cnc(CNc2ncnc3ccc(-c4ccccc4Cl)cc23)cn1	nt	?	?	-2%	nt	23%
Cc1ccc(S(=O)(=O)N2CCN(C(=O)Cc3ccc(S(=O)(=O)N4CCOCC4)s3)CC2)cc1	3	-19%	-19%	3%	-2	-4%

From PubChem BioAssay
